Among the data in PubChem BioAssay (NCATS) are Potency values, retold here.

Results filed as inconclusive are left out. A call without a number means that no potency is given here. Calls of active or inactive are those of the source. The call rests on the fitted dose curve; in most records, active means well fitted curve in the direction sought with a large enough effect; inconclusive means small, poorly fitted or top-dose-only effect, or another doubt; inactive means no such curve, though single readings can be large; an effect the other way counts as inactive or inconclusive. Peptide text beside a SMILES is read from it.

Test [1] concerns the target ATP-dependent 6-phosphofructokinase (Trypanosoma brucei brucei) (UniProt O15648). The test can be described thus: qHTS Assay to Find Inhibitors of T. brucei phosphofructokinase: hit validation (AID 492961). The gist of the method: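 Percent activity derived from corrected luminescence, normalized between 0x and 1x enzyme controls, then fitted to concentration-response curves. Conditions: 1.25 nM PFK, 0.1 mM ATP, 0.5 mM F6P, 45 min RT.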
On the technique in general: In qHTS, concentration-response curves come from the screen itself.

In test [2] the target is Tyrosyl-DNA phosphodiesterase 1 (Homo sapiens) (UniProt Q9NUW8). The test can be described thus: Confirmation Assay for Inhibitors of Tyrosyl-DNA Phosphodiesterase (TDP1) (AID 489007). Further: nearly all actives have a fitted effect of over 40% in size. To be noted: recombinant human TDP1 enzymatic activity, dose-response. Put shortly: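 Tdp1 1 nM + cpd, 15 min RT; add biotin/phosphotyrosine-FITC oligo 15 nM, 5 min RT; add AS donor/acceptor beads 10 ug/ml, 10 min RT; read AlphaScreen. No-enzyme wells = max signal.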
Potency means the concentration at half of the fitted maximal effect.

ATP-dependent 6-phosphofructokinase (Trypanosoma brucei brucei), sequence (O15648 whole entry, looked up): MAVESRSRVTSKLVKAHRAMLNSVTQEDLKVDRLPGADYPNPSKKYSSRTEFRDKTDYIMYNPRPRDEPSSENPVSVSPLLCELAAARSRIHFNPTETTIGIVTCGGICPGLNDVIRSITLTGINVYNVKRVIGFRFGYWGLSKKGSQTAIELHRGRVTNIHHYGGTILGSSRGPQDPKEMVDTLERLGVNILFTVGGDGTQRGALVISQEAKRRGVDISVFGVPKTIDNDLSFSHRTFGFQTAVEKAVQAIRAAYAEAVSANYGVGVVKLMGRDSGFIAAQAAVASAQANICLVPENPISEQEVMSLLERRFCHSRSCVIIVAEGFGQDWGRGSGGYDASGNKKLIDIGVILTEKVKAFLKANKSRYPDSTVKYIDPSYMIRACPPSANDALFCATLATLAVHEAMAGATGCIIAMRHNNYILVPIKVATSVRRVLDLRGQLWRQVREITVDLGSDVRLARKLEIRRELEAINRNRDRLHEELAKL
Tyrosyl-DNA phosphodiesterase 1 (Homo sapiens), sequence (Q9NUW8 whole entry, looked up): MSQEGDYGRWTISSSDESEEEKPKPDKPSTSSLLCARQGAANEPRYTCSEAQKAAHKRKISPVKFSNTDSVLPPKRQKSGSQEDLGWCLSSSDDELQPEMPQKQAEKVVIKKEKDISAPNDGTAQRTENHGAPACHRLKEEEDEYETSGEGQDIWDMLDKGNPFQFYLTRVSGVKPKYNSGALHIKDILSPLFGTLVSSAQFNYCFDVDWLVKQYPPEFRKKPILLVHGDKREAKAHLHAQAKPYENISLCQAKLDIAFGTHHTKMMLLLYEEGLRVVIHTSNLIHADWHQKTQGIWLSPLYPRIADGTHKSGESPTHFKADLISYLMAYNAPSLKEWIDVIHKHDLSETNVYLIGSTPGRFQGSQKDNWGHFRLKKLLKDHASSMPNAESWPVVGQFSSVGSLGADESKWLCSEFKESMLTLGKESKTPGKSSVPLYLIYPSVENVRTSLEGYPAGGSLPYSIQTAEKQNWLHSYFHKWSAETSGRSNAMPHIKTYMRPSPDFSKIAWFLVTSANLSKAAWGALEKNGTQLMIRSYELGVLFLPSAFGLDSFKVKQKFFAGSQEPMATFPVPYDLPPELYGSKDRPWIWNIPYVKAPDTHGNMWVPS

As to `C[C@H]1C[C@H]2[C@@H]3CCC4=CC(=O)C=C[C@]4(C)[C@@]3(F)[C@@H](O)C[C@]2(C)[C@@]1(O)C(=O)CO`, the Potency result in test [1] was “inactive”.

Consider `CC1(C)C(C=C(Cl)Cl)C1C(=O)OCc1cccc(Oc2ccccc2)c1` (stereo unspecified), for which the Potency entry in test [1] is “inactive”.

With `CCCCC(C)(O)C/C=C/[C@H]1[C@H](O)CC(=O)[C@@H]1CCCCCCC(=O)OC` (stereo partly specified), in test [1], the Potency entry is “inactive”.

Consider `COC(F)(F)C(Cl)Cl`, for which, in test [1], the Potency entry was “inactive”.

Consider `COCC(=O)Nc1cc(Sc2ccccc2)ccc1N=C(NC(=O)OC)NC(=O)OC`, for which the Potency result in test [1] was “inactive”.

Take `CC1(C)S[C@@H]2[C@H](NC(=O)[C@@H](NC(=O)N3CCNC3=O)c3ccccc3)C(=O)N2[C@H]1C(=O)O`: the Potency result in test [1] was “inactive”.

On to `O=S(=O)(O)O`, for which the Potency entry in test [1] is “inactive”.

For `O=C(Nc1ccc(Br)cc1)c1cc(Br)c(Br)s1`, the Potency result in test [1] is “inactive”.

As to `CCCCCCCC/C=C\CCCCCCCC(=O)O`, the Potency entry in test [1] is “inactive”.

In the case of `Cc1cc(C(=O)NNCc2ccccc2)no1`, the Potency result in test [1] is “inactive”.

`C=CCSSSCC=C`: the Potency entry in test [1] is “inactive”.

On to `CC(=O)N[C@@H](CC(=O)O)C(=O)N[C@@H](CCC(=O)O)C(=O)O` (Ac-Asp-Glu-OH), for which, in test [2], the Potency was 25.1 µM (active).

As to `Cc1ccccc1OCC(O)CNCCOc1ccc(C(N)=O)cc1` (stereo unspecified), the Potency result in test [1] was “inactive”.

In the case of `CC(C(=O)O)c1ccc(N2Cc3ccccc3C2=O)cc1` (stereo unspecified), the Potency result in test [1] was “inactive”.

On to `Cc1c(C)c2c(c(C)c1O)CC[C@@](C)(CCC[C@H](C)CCC[C@H](C)CCCC(C)C)O2`, for which the Potency result in test [1] is “inactive”.

On to `CC(NNC(=O)c1ccccc1)c1ccccc1` (stereo unspecified), for which, in test [1], the Potency result is “inactive”.

In the case of `O=S(=O)(O)c1cc(O)c2c(N=Nc3ccc(Nc4ccccc4)c4c(S(=O)(=O)O)cccc34)cc(S(=O)(=O)O)cc2c1`, in test [1], the Potency result is “inactive”.

For `CCCCCCCC(=O)O`, in test [1], the Potency result was “inactive”.

Regarding `O=C(Nc1cccc(C(F)(F)F)c1)c1cc(Br)cc(Br)c1O`, the Potency result in test [1] was “inactive”.

For `CCCCC/C=C\C/C=C\CCCCCCCC(=O)O`, the Potency result in test [1] is “inactive”.

Turning to `CC(C)(C)C(=O)OCOC(=O)[C@@H]1N2C(=O)[C@@H](N=CN3CCCCCC3)[C@H]2SC1(C)C`, the Potency result in test [1] was “inactive”.

`CCOC(=O)C1=C(C)NC(C)=C(C(=O)OCC)C1c1ccccc1C=CC(=O)OC(C)(C)C`: the Potency result in test [1] is “inactive”.

`Clc1cc(Cl)c(OCC#CI)cc1Cl`: the Potency in test [1] was 12.6 µM (active).

For the compound `COc1cc(-c2ccc(-[n+]3nc(-c4ccccc4)nn3-c3ccc([N+](=O)[O-])cc3)c(OC)c2)ccc1-[n+]1nc(-c2ccccc2)nn1-c1ccc([N+](=O)[O-])cc1`, in test [1], the Potency entry was “inactive”.

`CC1=CCC(C(C)(C)O)CC1` (stereo unspecified): the Potency entry in test [1] was “inactive”.

On to `CC(C)N=c1cc2n(-c3ccc(Cl)cc3)c3ccccc3nc-2cc1Nc1ccc(Cl)cc1`, for which the Potency entry in test [1] is “inactive”.
